aSyn UTR act: Activators via SNCA 5'UTR binding, MLPCN; alpha-synuclein 5'UTR reporter, activators screen; activity score, % (tested at 7.5 µM), hits read low; actives 7.1% (n = 300,000); AID 1814; in the data active = activity score below about -60%
Numbers without * were called inactive. A selection follows.

SMILES	aSyn UTR act
CN(CC(=O)Nc1cccc(F)c1)C(=O)CCCNC(=O)c1ccc(Cl)cc1	-91*
O=c1c2[nH]c3ccc(F)cc3c2ncn1C1CCCCC1	-82*
CCCCNC(=O)c1cc2ccccc2s1	-108*
COCCNc1c(-c2ccc(O)cc2)nc2ccc(Cl)cn12	-69*
Cc1ccccc1OCc1nnc(SCC(=O)Nc2ccc3nc(SCC(=O)Nc4ccccc4)sc3c2)n1C	-70*
COC(=O)Cc1ccc2oc(-c3cccnc3)nc2c1	-64*
Cc1ccc2[nH]c3c(c2c1)CCc1cn[nH]c1-3	-62*
C/C(=N/NC(=O)c1ccco1)c1ccc(NC(=O)c2ccc(F)cc2)cc1	-109*
O=C(COC(=O)c1cccs1)c1ccc2ccccc2c1	-121*
C=CCS/C(=N\n1cnc2ccccc2c1=O)N1CCCCC1	-86*
Cc1cc(=O)oc2cc(NC(=O)c3ccnn3C)ccc12	-135*
COc1ccc(Cl)cc1C(=O)Nc1nc2ccc(S(C)(=O)=O)cc2s1	-73*
Cc1cc(C)nc(/N=C(\N)Nc2ccc3c(c2)OCCO3)n1	-126*
CCN(CC)c1ccc(/C=N/NC(=O)Nc2nonc2N)cc1	-78*
Cc1ncc(/C=C2\C(=O)Nc3ccccc32)[nH]1	-104*
CCN(C(=O)c1cccs1)c1nnc(-c2ccncc2)s1	-76*
COc1ccc(-n2c(O)c(/C=N/Nc3nc(C)cc(C)n3)c3ccccc3c2=O)cc1OC	120
Cc1nc(-c2ccc(NC(=O)C3CCCCC3)cc2)cs1	-174*
Cc1ccc(CNc2ccc3c(c2)OCO3)cc1	-131*
COc1cccc(NC(=O)NCc2ccccc2Cl)c1	-73*
O=Cc1ccc(O)c2ncccc12	63
O=C(Nc1ccccc1F)c1cc2nc(C(F)F)cc(C(F)F)n2n1	-71*
CCOC(=O)c1cnn(-c2ccccn2)c1N	-116*
CC(=O)Nc1ccc(Nc2nc(-c3sc(C)nc3C)cs2)cc1	-77*
Cc1nnc2ccc(-c3ccc(NC(=O)c4ccco4)cc3)nn12	-254*
SMILES	aSyn UTR act
O=C(Nc1cc2c(cc1Cl)OCCO2)c1ccco1	-163*
CN(C(=O)/C=C/c1ccc2c(c1)OCO2)c1ccccc1	-89*
C=CCOc1ccc2c(OC)c3ccoc3nc2c1OC	-81*
Cc1cc(C(=O)Nc2ccncc2)ccc1[N+](=O)[O-]	-65*
COC(=O)c1c(NC(=O)c2ccc(C)o2)sc2c1CCCCC2	-184*
COc1ccc(CCNc2nc3ccccc3n3nnnc23)cc1OC	-106*
CC(C)N1CCC2(CC1)N=C(c1ccc3c(c1)OCO3)CC(c1cc(Cl)ccc1O)N2 (stereo unspecified)	-173*
O=C(NC1CCCCC1)c1cc(-c2ccccc2Cl)on1	-162*
O=C(NC(=S)Nc1ccccc1O)c1ccccc1Cl	-127*
CC1(C)N=C(N)N=C(N)N1c1ccc(Oc2ccc(Cl)cc2)c(Cl)c1	85
Cc1ccc(O)c(C(=O)CC(=O)c2cccc(F)c2)c1	-85*
O=c1c2c3c(sc2nc2sc(C4CC4)nn12)CCCC3	-130*
C/C(=N\Nc1ccc(Cl)c(C(=O)O)c1)c1ccc2c(c1)OCO2	-73*
CC1=NN(c2ccccc2)C(=O)C1N=Nc1ccccc1 (stereo unspecified)	-222*
O=C(Nc1ccccc1)c1cc2ccccc2o1	-112*
NNc1nc2c(-c3ccc(Cl)cc3)nnn2c2ccccc12	-92*
Cc1ccc(C(=O)Nc2ccc(Cl)cc2C(F)(F)F)c(Cl)c1	-101*
CCOC(=O)CSc1nc2cc(OC)ccc2cc1C#N	-109*
CC1=C(C)/C(=N\OS(=O)(=O)c2ccccc2)C=CC1=O	-80*
Cc1ccc(C)c(OCc2cc(C(=O)N3CCOCC3)no2)c1	-97*
Cc1cc(N2CCOCC2)nc(SCC(=O)c2ccccc2)n1	-94*
COc1cc(/C=N/NC(=O)c2ccncc2)ccc1OCc1cnc(Cl)s1	-153*
COc1ccccc1N1CCN(/N=C\c2ccc(C)o2)CC1	-98*
CCOC(=O)c1c(-c2ccccc2)nc2ccc(C)cn12	-166*
CN(C)c1ccc(C(=O)OCC(=O)N2CCCCCC2)cc1	-65*
SMILES	aSyn UTR act
NNC(=O)c1ccc2nc(-c3ccc(Br)cc3)cn2c1	-154*
COc1ccc2nc(C)cc(SCC(=O)N/N=C/c3cccc4ccccc34)c2c1	47
CCC(C)c1ccc(NC(=O)Nc2cccnc2)cc1 (stereo unspecified)	-155*
Cc1ccc(-n2nc3cc(C)c(NC(=S)NC(=O)/C=C/c4ccco4)cc3n2)cc1	-257*
COc1ccc(C(NC(C)=O)c2cc(Cl)c3cccnc3c2O)cc1 (stereo unspecified)	76
COC(=O)c1ccc(NC(=O)CN(c2ccc(OC)cc2)S(C)(=O)=O)cc1	-176*
Cc1ccc(C(=O)Nc2ncccc2S(=O)(=O)c2ccccc2)cc1	-154*
O=C(Nc1nc2c(F)cc(F)cc2s1)C1CC1	-107*
COc1ccccc1-c1ccc(NC2CCCCC2)nn1	-140*
O=C(Nc1cnc2ccccc2c1)N1CCCCC1	-74*
Cc1c(C(=O)NC2=NCCS2)oc2ccccc12	-62*
CC1(C)CC(=O)c2cc(N=C/C(C(=O)c3ccccc3)=C(\O)c3ccccc3)c(=O)oc2C1	-72*
CCCC(=O)N(CCN1CCOCC1)c1nc2c(F)cc(F)cc2s1	-86*
C/C(=N\NC(=S)Nc1cccc(C)c1)c1ccco1	-189*
Clc1ccc(-c2cnc(Oc3ccccc3)nc2)cc1	-216*
CCOc1ccc(OCc2ccc(C(=O)N(CC)CC)cc2)cc1	-155*
COc1ccc(C(=O)/C=C/Nc2cccc(C)n2)cc1OC	-195*
O=C(Nc1ccc(C#Cc2ccccc2)cc1)C1CC1	-113*
O=C(COc1ccc(F)cc1)c1c(O)cc(O)cc1O	-79*
Clc1ccc(Nc2nc(C3CC3)cs2)cc1	-190*
CCn1nnc(NC(=O)c2ccc(C(C)(C)C)cc2)n1	-112*
Cc1cc2c(cc1C)NC(CC(=O)NCc1ccccc1)C(=O)N2 (stereo unspecified)	-77*
CCCCCCC(=O)Nc1ccc(Br)cn1	-62*
CCCNC(=O)c1ccc2c(=O)c(O)c(-c3ccc(OC)cc3)[nH]c2c1	88
O=C(Oc1ccc(-c2cnc3ccccc3n2)cc1)c1cc([N+](=O)[O-])ccc1Cl	-176*
SMILES	aSyn UTR act
O=C1COc2ccc(OCc3ccc(F)cc3)cc21	-100*
COc1ccc(-c2csc(NC(=O)CSc3nc(SC)ns3)n2)cc1	-102*
Cn1cc(/C=N/n2cnc3scc(-c4ccc(Cl)cc4)c3c2=O)c2ccccc21	87
O=C(N/N=C1\CCCc2ccccc21)c1ccccc1Cl	-132*
COC(=O)c1ccc(COC(=O)c2cccnc2Cl)cc1	-68*
Cn1ccsc1=NC(=O)c1ccc(CS(C)(=O)=O)cc1	-66*
c1ccc(-c2csc(Nc3cccnc3)n2)cc1	-164*
O=C(Nc1nccs1)c1ccc(Cl)s1	-106*
O=C(Nc1ccc(Oc2ccc(NC(=O)Nc3ccc([N+](=O)[O-])cc3)cc2)cc1)Nc1ccc([N+](=O)[O-])cc1	91
N#Cc1c(Cl)nsc1NC(=O)c1ccccc1	-66*
O=[N+]([O-])c1cccc(NC(=S)N2CCc3ccccc3C2)c1	-120*
O=C(CSc1nc2ccccc2[nH]1)N1CCCCC1	-136*

High-throughput results deposited in PubChem BioAssay by Broad Institute.
